Measurements taken from PubChem BioAssay (NCATS).
Results filed as inconclusive are left out. Where a call stands in place of a potency, no number is given. Calls of active or inactive are those of the source. Unless noted, calls follow the shape of the dose curve; as a rule, active = well fitted curve in the direction sought with a large enough effect; inconclusive = small, poorly fitted or top-dose-only effect, or another doubt; inactive = no such curve, though single readings can be large; an effect the other way counts as inactive or inconclusive.

What was measured:
[1] = Nrf2 qHTS screen for inhibitors: Validation (AID 493153; active = well fitted inhibition curve with a large enough effect in the main read-out, with a control signal flat, not every such curve was filed as active); details: Potency: luciferase luminescence; viability change: measured here: cytotoxicity max response
Method in brief: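 Concentration-response test in A549 ARE_Fluc reporter cells (5% FBS OPTI-MEM), compound exposure 18-24 h at 37°C, 5% CO2. Cell viability measured first by CellTiter-Fluor fluorescence; ARE-driven luciferase luminescence then measured as Nrf2 activity.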

[2] = qHTS for Inhibitors of Cell Surface uPA Generation: Validation Assay (AID 493164);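 also: RAW 264.7 macrophage cells exposed to compound for 18 h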
Method in brief: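 Compounds are titrated over seven points (2.45 nM–38.3 uM final) onto pre-plated RAW 264.7 cells and incubated for 18 h. Retained intracellular ATP, measured with ATP-Lite, indicates blocked lethal factor entry.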

[3] = molecular target: Galactokinase (Homo sapiens) (UniProt P51570); experiment: qHTS Validation Assay for Inhibitors of Human Galactokinase (GALK) (AID 493189)
Sequence of Galactokinase (Homo sapiens) (P51570 whole entry, looked up): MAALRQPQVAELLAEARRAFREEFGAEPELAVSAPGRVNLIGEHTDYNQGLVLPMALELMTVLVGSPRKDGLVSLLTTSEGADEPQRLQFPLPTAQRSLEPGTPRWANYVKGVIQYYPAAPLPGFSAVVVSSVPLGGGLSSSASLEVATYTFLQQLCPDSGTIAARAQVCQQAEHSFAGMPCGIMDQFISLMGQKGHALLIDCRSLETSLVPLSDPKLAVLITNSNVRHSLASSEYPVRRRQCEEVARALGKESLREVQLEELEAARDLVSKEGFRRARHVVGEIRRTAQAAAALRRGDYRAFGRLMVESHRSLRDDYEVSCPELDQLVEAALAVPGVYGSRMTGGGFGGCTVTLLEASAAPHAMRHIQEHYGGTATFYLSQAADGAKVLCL
Method in brief: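 Enzyme activity is inferred from ATP consumption: human GALK phosphorylates galactose (100 uM) using 35 uM ATP for 1 h at room temperature, and luciferase-based Kinase-Glo Plus reports unconsumed ATP.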

[4] = Validation screen for small molecules that induce DNA re-replication in SW480 colon adenocarcinoma cells (AID 504364)
Method in brief: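 Read-out: total Hoechst intensity of nuclei by fluorescence scanning imager; hits raise the fraction of nuclei with elevated DNA content. Cells received compound for 48 hr at 37 C before a 40 min stain.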

[5] = molecular target: Peptidyl-prolyl cis-trans isomerase NIMA-interacting 1 (Homo sapiens) (UniProt Q13526); experiment: qHTS Validation Assay to Find Inhibitors of Pin1 (AID 504536; active = well fitted inhibition curve with a large enough effect in the polarisation, with a control signal flat, not every such curve was filed as active; the % refers to the polarisation)
Sequence of Peptidyl-prolyl cis-trans isomerase NIMA-interacting 1 (Homo sapiens) (Q13526 whole entry, looked up): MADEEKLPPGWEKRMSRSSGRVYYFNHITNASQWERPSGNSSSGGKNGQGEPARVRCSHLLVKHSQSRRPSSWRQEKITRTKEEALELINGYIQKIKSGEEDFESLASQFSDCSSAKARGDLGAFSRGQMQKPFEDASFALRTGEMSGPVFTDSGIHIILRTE
Method in brief: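 Fluorescence polarization competition: compounds (titration) displace HiFluor-488-labeled Pin1-1b peptide from Pin1 (0.3 uM final) in pH 7.5 HEPES buffer with DTT, 10 min at room temperature; %Activity normalized to no-enzyme wells, curves fitted.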

[6] = molecular target: Phosphoglycerate kinase, glycosomal (Trypanosoma brucei brucei) (UniProt P07378); experiment: qHTS Validation Assay to Find Inhibitors of Phosphoglycerate Kinase (AID 504547)
Sequence of Phosphoglycerate kinase, glycosomal (Trypanosoma brucei brucei) (P07378 whole entry, looked up): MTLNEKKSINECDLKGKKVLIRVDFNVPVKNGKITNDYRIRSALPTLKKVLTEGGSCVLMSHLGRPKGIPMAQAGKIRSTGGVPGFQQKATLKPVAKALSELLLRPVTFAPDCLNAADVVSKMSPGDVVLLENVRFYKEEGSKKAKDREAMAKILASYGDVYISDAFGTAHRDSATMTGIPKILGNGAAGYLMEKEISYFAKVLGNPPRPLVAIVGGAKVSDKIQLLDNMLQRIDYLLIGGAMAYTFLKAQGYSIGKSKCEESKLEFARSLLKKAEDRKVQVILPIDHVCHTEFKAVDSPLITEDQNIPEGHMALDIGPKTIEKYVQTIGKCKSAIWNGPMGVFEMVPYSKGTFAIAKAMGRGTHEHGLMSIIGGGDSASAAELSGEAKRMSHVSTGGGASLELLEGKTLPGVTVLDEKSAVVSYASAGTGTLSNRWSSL
Method in brief: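 Compounds are pinned into the substrate/PGK mixture, and GAPDH (100nM final) is added to start the reaction by producing 1,3-BPG. After 60 minutes at room temperature, Kinase-Glo Plus is added and luminescence is measured 10 minutes later.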

[7] = molecular target: phosphoglycerate mutase (Leishmania major) (UniProt Q4Q090); experiment: qHTS Validation Assay to Find Inhibitors of Phosphoglycerate Mutase (AID 504548); details: Potency: inhibition qHTS; also: series mostly up to about 58 µM
Sequence of phosphoglycerate mutase (Leishmania major) (Q4Q090 1-553): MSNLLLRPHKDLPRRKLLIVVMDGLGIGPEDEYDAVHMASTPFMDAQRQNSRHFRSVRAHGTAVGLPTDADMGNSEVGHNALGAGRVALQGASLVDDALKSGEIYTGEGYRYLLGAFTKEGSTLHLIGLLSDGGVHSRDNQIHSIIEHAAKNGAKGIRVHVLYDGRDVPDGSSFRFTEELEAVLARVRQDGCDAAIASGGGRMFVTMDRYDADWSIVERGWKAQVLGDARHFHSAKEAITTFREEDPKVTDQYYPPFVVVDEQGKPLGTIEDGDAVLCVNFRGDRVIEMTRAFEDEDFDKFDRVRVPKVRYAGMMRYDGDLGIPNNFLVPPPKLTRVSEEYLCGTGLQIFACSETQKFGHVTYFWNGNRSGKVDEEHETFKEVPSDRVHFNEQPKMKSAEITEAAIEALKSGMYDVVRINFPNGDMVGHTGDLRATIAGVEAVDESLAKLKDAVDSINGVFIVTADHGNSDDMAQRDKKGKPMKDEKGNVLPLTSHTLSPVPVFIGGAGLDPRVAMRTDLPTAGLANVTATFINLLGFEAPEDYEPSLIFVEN
Method in brief: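 Lm PGAM at 1.25 nM final with substrate in 100 mM TEA pH 7.6, 5 mM MgCl2, 0.01% Tween-20; 45 min at room temperature. Kinase-GloPlus added, 10 min, end-point luminescence read.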

[8] = molecular target: Ubiquitin carboxyl-terminal hydrolase 1 (Homo sapiens) (UniProt O94782); experiment: Inhibitors of USP1/UAF1: Pilot qHTS (AID 504865); also: nearly all actives have a fitted effect of over 35% in size; also: potency is read from the fitted curve at half-maximal effect
Sequence of Ubiquitin carboxyl-terminal hydrolase 1 (Homo sapiens) (O94782 whole entry, looked up): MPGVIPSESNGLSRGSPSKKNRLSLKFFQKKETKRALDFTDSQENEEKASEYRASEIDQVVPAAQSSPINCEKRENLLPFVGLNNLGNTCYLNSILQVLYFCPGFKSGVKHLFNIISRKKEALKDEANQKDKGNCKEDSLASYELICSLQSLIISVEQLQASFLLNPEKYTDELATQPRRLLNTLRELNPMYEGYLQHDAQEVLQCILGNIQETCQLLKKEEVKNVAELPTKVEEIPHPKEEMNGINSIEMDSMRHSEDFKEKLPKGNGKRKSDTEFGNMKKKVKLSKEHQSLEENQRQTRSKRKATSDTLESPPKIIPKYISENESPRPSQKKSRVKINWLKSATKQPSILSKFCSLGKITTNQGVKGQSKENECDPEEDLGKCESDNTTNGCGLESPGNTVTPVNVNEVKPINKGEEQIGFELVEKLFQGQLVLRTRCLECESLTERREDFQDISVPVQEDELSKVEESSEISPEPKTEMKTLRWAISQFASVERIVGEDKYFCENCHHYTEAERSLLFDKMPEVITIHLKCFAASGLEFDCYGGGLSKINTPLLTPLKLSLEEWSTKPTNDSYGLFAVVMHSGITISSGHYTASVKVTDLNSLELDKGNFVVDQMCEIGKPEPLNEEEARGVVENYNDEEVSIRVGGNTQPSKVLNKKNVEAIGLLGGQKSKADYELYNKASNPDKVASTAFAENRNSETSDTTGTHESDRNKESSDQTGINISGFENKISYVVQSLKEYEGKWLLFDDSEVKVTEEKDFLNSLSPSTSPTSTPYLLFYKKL
Method in brief: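 Enzyme-free wells gave the negative control, while test wells held 1nM USP1/UAF1 preincubated with compound for 15 min at room temperature. Ub-Rho at 150nM final started the reaction, and fluorescence at 480/540 nm was recorded kinetically.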

[9] = qHTS for Inhibitors of ATXN expression: Validation of Cytotoxic Assay (AID 588349)
Method in brief: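 Cytotoxicity counter-screen: HEK293 cells exposed to compound titrations, 72 hr, 37 degrees C. Read-out is intracellular ATP (CellTiter Glo luminescence) as a viability measure.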

[10] = qHTS for Inhibitors of ATXN expression: Validation (AID 588378); also: series mostly up to about 57 µM; nearly all actives have a fitted effect of over 75% in size
Method in brief: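 After a 2 h attachment and 24 h compound incubation, HEK293-ATXN2-FFLuc wells are read for fluorescence at 405 nm excitation/525 nm emission as a viability measure, then for Bright-Glo luminescence reflecting ATXN2 expression.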

[11] = molecular target: DNA dC->dU-editing enzyme APOBEC-3G (Homo sapiens) (UniProt Q9HC16); experiment: qHTS for inhibitors of Vif-A3G interactions: Validation (AID 588379)
Sequence of DNA dC->dU-editing enzyme APOBEC-3G (Homo sapiens) (Q9HC16 whole entry, looked up): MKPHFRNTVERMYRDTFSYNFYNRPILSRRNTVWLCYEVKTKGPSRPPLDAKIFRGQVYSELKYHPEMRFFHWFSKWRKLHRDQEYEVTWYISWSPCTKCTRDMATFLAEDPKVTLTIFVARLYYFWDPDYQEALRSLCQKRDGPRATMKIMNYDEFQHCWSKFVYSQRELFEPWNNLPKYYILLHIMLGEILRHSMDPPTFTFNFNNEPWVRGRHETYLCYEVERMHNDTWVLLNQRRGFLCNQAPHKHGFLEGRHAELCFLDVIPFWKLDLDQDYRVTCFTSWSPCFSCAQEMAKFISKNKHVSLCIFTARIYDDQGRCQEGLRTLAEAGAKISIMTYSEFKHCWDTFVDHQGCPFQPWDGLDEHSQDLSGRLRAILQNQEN
Method in brief: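 Yellow fluorescence (Ex 488, Em 500-530) of Vif-coexpressing HeLa A3G-eYFP cells, scanned by Acumen cytometer, reports blocked A3G degradation. Cells plated at 700/well overnight at 37 deg C before compound addition, then a further overnight compound incubation at 37 deg C.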

| SMILES | Potency [1] | viability change [1] [%] | outcome [2] | Potency [3] | Potency [4] | Potency [5] | Potency [6] | Potency [7] | Potency [8] | Potency [9] | Potency [10] | Potency [11] |
| --- | --- | --- | --- | --- | --- | --- | --- | --- | --- | --- | --- | --- |
| COc1cc(C(O)C(=O)O)ccc1O (configuration not stated) | inactive | 10.2 | inactive | inactive | inactive | inactive | inactive | inactive | inactive | inactive |  |  |
| CC(/C=C/c1cccc(Oc2ccc(F)cc2)c1)N(O)C(N)=O (configuration not stated) | inactive | 3.6 | inactive | inactive | inactive | inactive | inactive | inactive | inactive | inactive | inactive |  |
| N[C@@H](Cc1ccc(O)c(I)c1)C(=O)O | inactive | -2.22 | inactive | inactive | inactive | inactive | inactive | inactive | inactive | inactive | inactive |  |
| CC(=O)NCCc1c[nH]c2ccc(O)cc12 | inactive | -0.372 | inactive | inactive | inactive | inactive | inactive | inactive | inactive | inactive | inactive |  |
| COc1cc2c(CCNC(C)=O)c[nH]c2cc1O | inactive | -0.977 | inactive | inactive | inactive | inactive | inactive | inactive | inactive | inactive | inactive |  |
| NC1C=CC=C(C(=O)O)C1 (configuration not stated) | inactive | 17.7 | inactive | inactive | inactive | inactive | inactive | inactive | inactive | inactive | inactive |  |
| CCCCS(=N)(=O)CC[C@H](N)C(=O)O (some centres not stated) | inactive | 0.751 | inactive | inactive | inactive | inactive | inactive | inactive | inactive | inactive | inactive |  |
| COC(=O)C(N)Cc1ccc(Cl)cc1 (configuration not stated) | inactive | 9.57 | inactive | inactive | inactive | inactive | inactive | inactive | inactive | inactive | inactive |  |
| O=C(O)/C=C/c1cnc[nH]1 | inactive | -12.4 | inactive | inactive | inactive | inactive | inactive | inactive | inactive | inactive | inactive |  |
| NCC(O)(CS(=O)(=O)O)c1ccc(Cl)cc1 (configuration not stated) | inactive | 4.12 | inactive | inactive | inactive | inactive | inactive | inactive | inactive | inactive |  |  |
| N[C@H](C(=O)O)[C@H]1C[C@@H]1C(=O)O | inactive | 2.9 | inactive | inactive | inactive | inactive | inactive | inactive | inactive | inactive | inactive |  |
| Nc1ccc(-c2nc3ccc(-c4nc5ccc(N)cc5[nH]4)cc3[nH]2)cc1 | inactive | -10.2 | inactive | inactive | inactive | inactive | inactive | inactive | 50.1 µM (active) | inactive | inactive |  |
| C#CCn1c(=O)c2c(ncn2C)n(C)c1=O | inactive | 4.85 | inactive | inactive | inactive | inactive | inactive | inactive | inactive | inactive | inactive |  |
| NC1(C(=O)O)CCCCC1 | inactive | -4.89 | inactive | inactive | inactive | inactive | inactive | inactive | inactive | inactive | inactive |  |
| CCSC(=N)N | inactive | 0.659 | inactive | inactive | inactive | inactive | inactive | inactive | inactive | inactive | inactive | inactive |
| COc1ccc(-c2ccc(N)[n+](CCCC(=O)O)n2)cc1 | inactive | 1.33 | inactive | inactive | inactive | inactive | inactive | inactive | inactive | inactive | inactive |  |
| O=C(O)/C(=C/c1c(C(=O)O)[nH]c2cc(Cl)cc(Cl)c12)c1ccccc1 | inactive | 4.57 | inactive | inactive | inactive | inactive | inactive | inactive | inactive | inactive | inactive |  |
| COc1ccccc1N1CCN(CCCCN2C(=O)c3ccccc3C2=O)CC1 | inactive | 4.76 | inactive | inactive | inactive | inactive | inactive | inactive | inactive | inactive |  | inactive |
| COc1ccc(CCN(C)CCc2ccc(OC)c(OC)c2)cc1OC | inactive | 4.35 | inactive | inactive | inactive | inactive | inactive | inactive | inactive | inactive | inactive | inactive |
| N=C(N)c1ccc(N)cc1 | inactive | 3.63 | inactive | inactive | inactive | inactive | inactive | inactive | inactive |  | inactive |  |
| N[C@@H](CS(=O)O)C(=O)O | inactive | -0.201 | inactive | inactive | inactive | inactive | inactive | inactive | inactive | inactive | inactive | inactive |
| CC(=O)O[C@H]1CC2(C)[C@@H](C[C@@H](O)[C@H]3[C@@]4(C)CC[C@@H](O)[C@@H](C)[C@@H]4CC[C@@]32C)C1=C(CCC=C(C)C)C(=O)O (some centres not stated) | inactive | -4.76 | inactive | inactive | inactive | inactive | inactive | inactive | inactive |  | inactive |  |
| O=[N+]([O-])c1cccc2c(Br)[nH]nc12 | inactive | 2.48 | inactive | inactive | inactive | inactive | inactive | inactive | inactive |  | inactive | inactive |
